# Data published in PubChem BioAssay AID1508622 (National Center for Advancing Translational Sciences (NCATS), 2021).
# A number with no mark means an inactive call. Calls of active or inactive are those of the source. The call rests on the fitted dose curve; in most records, active means well fitted activation curve with a large enough effect; inconclusive means small, poorly fitted or top-dose-only effect; inactive means no such curve, though single readings can be large or run the other way.
# Test: Confirmatory qHTS for Identification of Small Molecule Activators of Huntingtin-Antisense Promoter Activity
# Conditions: HEK293 HTT-AS promoter firefly luciferase reporter, 24 h; series mostly up to 57.5 µM; activity change, positive = activation: at the top concentration
# In short: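 Plated reporter HEK293 cells (24 h) received library compounds at up to 57.5 uM final or 50 uM PTC124, incubated 24 h at 37C; firefly luciferase luminescence was then recorded with Dual-Glo reagent.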
# Potency means the concentration at half of the fitted maximal effect.
SMILES,"activity change, positive = activation",Potency
COc1ccc(N2CCN(C(=O)c3ccc4c(=O)n(CCc5ccc(OC)c(OC)c5)c(=O)[nH]c4c3)CC2)cc1,-61.7%,–
Cc1ccc(C)c(OCCCC(C)(C)C(=O)O)c1,8.19%,–
CCCC(=O)c1ccc(OC(=O)c2c(-c3ccccc3Cl)noc2C)cc1,-25.5%,–
CCc1cccc(NC(=O)CSc2nc3ccsc3c(=O)n2CC)c1,-47.7%,–
Cc1ccc(C)c(NC(=O)Cn2c(-c3nonc3N)nc3ccccc32)c1,-5.46%,–
CCN1C(=O)c2ccccc2Sc2ccc(NC(=O)c3ccc(C)c(F)c3)cc21,-22.3%,–
Cc1ccc(SCc2nc(-c3ccc(C(=O)NCc4ccccc4Cl)cc3)oc2C)cc1,-12.5%,–
O=C(Nc1ccc(F)c(Cl)c1)c1cc(S(=O)(=O)N2CCCc3ccccc32)ccc1F,24.1%,–
Cc1nc(C)c(-c2ccc(SCC(=O)Nc3ccc(F)c(F)c3)nn2)s1,-50.1%,–
Cn1cnc(S(=O)(=O)N2CCC(C(=O)Nc3ccc(Cl)c(C(F)(F)F)c3)CC2)c1,-54.1%,–
COc1cc(Nc2ncc3c(n2)CCN(Cc2cc(F)cc(F)c2)C3)cc(OC)c1,-15.5%,–
COc1ccc(-c2noc(Cn3c(=O)c4ccccc4n(CC(=O)Nc4cccc(C(F)(F)F)c4)c3=O)n2)cc1,-22.2%,–
CCCc1cc(N2CCN(c3cccc(C)c3C)CC2)n2cnnc2n1,-72.5%,–
COc1cc(CNC(=O)c2ccc3nc(Cc4ccccc4)oc3c2)cc(OC)c1OC,-68.9%,–
COc1ccc(CNC(=O)c2ccc3c(c2)CCN3S(=O)(=O)c2ccc(C)cc2)cc1,-20.3%,–
CCc1ccc(NC(=O)C2CCCN(S(=O)(=O)c3ccc(F)cc3)C2)cc1 (stereo not drawn),-27.7%,–
CC(=O)Nc1ccc(S(=O)(=O)Nc2cc(-c3cn4ccccc4n3)ccc2C)cc1,–,10.7 µM (active)
CCN(C(=O)c1oc2ccc(S(=O)(=O)N3CCCCCC3)cc2c1C)c1ccccc1,-19.3%,–
O=C(Cn1c(=O)oc2cc(S(=O)(=O)N3CCCCC3)ccc21)NCc1ccc(F)cc1,-27.8%,–

SMILES,"activity change, positive = activation",Potency
C1=CCOCc2cc(ccc2OCCN2CCCC2)Nc2nccc(n2)-c2cccc(c2)OCC1,-41.6%,–
C#C[C@]1(O)CC[C@H]2[C@H]3CCc4cc(OC)ccc4[C@H]3CC[C@@]21C,13.8%,–
Cc1cccc(CSc2cn(CC(=O)N3CCOCC3)c3ccccc23)c1,–,3.01 µM (active)
CCSc1ncc(Cl)c(C(=O)Nc2ccc(S(=O)(=O)N3CCCCC3)cc2)n1,-39.5%,–
CCOC(=O)C1CCC(CN(Cc2c(Cl)cccc2Cl)S(=O)(=O)c2ccc(Cl)cc2)CC1 (stereo not drawn),-73.4%,–
COc1ccc(C(=O)NCCSc2c(C)[nH]c3ccccc23)cc1,-24%,–
Cc1cccc(NC(=O)c2cnn(-c3ccccc3)c2-n2cccc2)c1C,-33.2%,–
O=C(NCCC1=CCCCC1)c1ccc2c(c1)N(Cc1cccc(Cl)c1)C(=O)c1ccccc1S2(=O)=O,15%,–
CCOc1cc(CNCCSc2nnnn2-c2ccccc2)cc(Cl)c1OC,-14.4%,–
COc1ccc(OC(C)C(=O)NCc2nc(-c3ccc(Cl)cc3)no2)cc1 (stereo not drawn),-73.4%,–
O=C1C2=C(Nc3ccccc3SC2c2ccc(C(F)(F)F)cc2)c2ccccc21 (stereo not drawn),-61.3%,–
Cc1cc(-c2ccc(S(=O)(=O)Nc3cccc(C)c3C)s2)on1,-41.5%,–
COc1ccc(-c2nc3sc(CCNS(=O)(=O)c4ccc(F)c(C)c4)c(C)n3n2)cc1,-26.6%,–
CCN1C(=O)c2ccccc2Sc2ccc(NC(=O)Nc3ccc(Br)c(C)c3)cc21,-81.9%,–
COc1ccc(C2=CC(c3ccc(F)cc3)n3ncc(C(=O)Nc4ccc(C)cc4)c3N2)cc1 (stereo not drawn),-18.3%,–
O=C(Nc1ccc(Br)cc1)c1ccc(Br)c(S(=O)(=O)N2CCCCC2)c1,-81.9%,–
Cc1ccccc1C(=O)Nc1sc2c(c1C(=O)O)CCC(C(C)(C)C)C2 (stereo not drawn),-32.5%,–
COc1ccccc1CNC(=O)Cn1c(=O)oc2cc(S(=O)(=O)N3CCC(C)CC3)ccc21,-39.5%,–
CCOc1ccc(CCNC(=O)c2cc3n(n2)CCCN(Cc2ccc(C)cc2)C3=O)cc1OCC,-25.1%,–
